Over roughly 33,000 sequences, “e-score” has its median near -0.05; the highest 2% begin near 0.38. This is one part of a sample in which the highest values are shown more often than they occur.
Target: T1, SIX1-Q177R homeodomain (human, UniProt Q15475 108-198, Q177R)
T1 sequence: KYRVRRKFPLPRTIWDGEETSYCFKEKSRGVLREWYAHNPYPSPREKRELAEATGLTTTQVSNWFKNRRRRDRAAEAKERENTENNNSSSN
Assay: universal protein binding microarray; Universal all-10-mer PBM (8x60K, AMADID 030236), 300 nM GST-tagged protein, Alexa Fluor 488 anti-GST; buffer, salt, pH and temperature not stated (as in Berger); high values mean tight binding
Settings: protein: ivt; tags: N-terminal GST; dsDNA, one strand shown
Outline: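 GST-tagged homeodomains were made by in vitro transcription/translation and quantified by anti-GST western blot against a recombinant GST standard curve. They were applied in duplicate at 300 nM final concentration to universal 'all 10-mer' protein binding microarrays (8×60K format). Binding was quantified as 8-mer E-scores with the Universal PBM Analysis Suite.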

Sequence	binding signal [E-score]
GGTGTAAA	0.476 ± 0.0157
GAACACCC	0.4707 ± 0.00185
ACACGACC	0.4169 ± 0.00152
ACACGCGA	0.369 ± 0.00701
CACAGGAG	0.168 ± 0.00689
ACAGAGTG	0.184 ± 0.0479
CCGGACGA	0.185 ± 0.0376
CACGACAC	0.448 ± 0.0167
AGTGTATG	0.36 ± 0.013
CCCGACCC	0.187 ± 0.0176
CGTGTCAA	0.409 ± 0.00885
AAACACTT	0.252 ± 0.0426
CGGGCACA	0.1994 ± 0.000764
GGGTCGGA	0.227 ± 0.0525
CCCCGCCG	0.241 ± 0.0442
ACCGAGTG	0.363 ± 0.0115
AAGTGTCT	0.346 ± 0.0141
ACCGGTAT	0.212 ± 0.02
GACCCGAC	0.193 ± 0.052
ACGAGGGG	0.208 ± 0.0082
CACGACCA	0.227 ± 0.0193
ACCTTGTA	0.203 ± 0.0145
CACCGGAA	0.288 ± 0.0177
TACCGACA	0.166 ± 0.00446
AGTTGCAC	0.208 ± 0.0144

Sequence	binding signal [E-score]
GGGTTACA	0.242 ± 0.0177
ACGTGTAG	0.347 ± 0.0241
GTACTGAC	0.172 ± 0.0189
ACACGGGC	0.4237 ± 0.000962
CACTTGAA	0.202 ± 0.00417
AGTAGGTG	0.279 ± 0.025
ACTAGGGA	0.18 ± 0.018
GGAGGACA	0.246 ± 0.019
CCCGGTGC	0.154 ± 0.0105
GGGTGCCA	0.2 ± 0.0639
AGCGGGTA	0.158 ± 0.0257
GGGGGTAA	0.354 ± 0.0195
ACACTCGT	0.351 ± 0.0272
CACCAAAA	0.217 ± 0.0236
ATTGGTGC	0.1599 ± 0.00112
AAGGTGTG	0.369 ± 0.0137
CGCCCGAC	0.184 ± 0.0127
CTAGTCAC	0.19 ± 0.0126
AACGAACA	0.208 ± 0.0231
CACGTCGA	0.177 ± 0.0103
ACACAACC	0.219 ± 0.0237
GGTGCACA	0.268 ± 0.0361
AAGTACCC	0.2054 ± 0.000912
AGTGTCCG	0.365 ± 0.00508
AGGGTGTA	0.475 ± 0.00846

Sequence	binding signal [E-score]
CTTGTGTA	0.154 ± 0.0563
CCCCATGC	0.201 ± 0.0118
GACACCGC	0.487 ± 0.00552
GCGTGTAA	0.441 ± 0.0209
GGTGTGAC	0.435 ± 0.0199
ACACAATG	0.164 ± 0.079
GTGTGGCA	0.246 ± 0.0251
ACGACACC	0.487 ± 0.00563
ACCAGAAT	0.161 ± 0.0505
CATGTACA	0.167 ± 0.0144
ACCACACG	0.297 ± 0.00738
ACGCAGTG	0.212 ± 0.0202
CGTGTAGA	0.379 ± 0.0134
CCGAGCAC	0.178 ± 0.0032
AGTGTTTA	0.296 ± 0.0461
ACTCCAGG	0.228 ± 0.00384
CGACCCCG	0.255 ± 0.0544
CGGATAAC	0.213 ± 0.00738
CTCAACAC	0.393 ± 0.0141
ATGGGGTG	0.342 ± 0.0155
CACTTCAC	0.154 ± 0.0408
AGAGTGTC	0.412 ± 0.00919
GATACGGA	0.215 ± 0.00231
ACACTTGA	0.376 ± 0.0165
CGAACCCC	0.238 ± 0.0417

Sequence	binding signal [E-score]
CACCTTAC	0.248 ± 0.036
GCAGACAC	0.352 ± 0.0222
AGATACCC	0.278 ± 0.0188
AATCCACA	0.155 ± 0.0214
AAGGTGGT	0.151 ± 0.00564
AATACACC	0.46 ± 0.00939
CTGAGCAC	0.254 ± 0.0174
ACCCGAGT	0.259 ± 0.0341
CACTGGTA	0.3128 ± 0.00191
ACCACACA	0.196 ± 0.00984
CGGTATCC	0.325 ± 0.00938
GGTAAACA	0.188 ± 0.00443
AGTGTCTA	0.3723 ± 0.00362
CGGGTGCA	0.238 ± 0.0106
ACGGGGGA	0.208 ± 0.00871
AAGGGATC	0.194 ± 0.0447
GAGTGTCC	0.406 ± 0.00513
AACACAAC	0.176 ± 0.0727
CCGCCGTA	0.164 ± 0.00253
AGTGTGCC	0.159 ± 0.0249
CGCGATAC	0.254 ± 0.0107
CACGGGTA	0.291 ± 0.0126
CGTGTAAC	0.43 ± 0.0129
CCCCTGCA	0.17 ± 0.016
CACTCTGG	0.187 ± 0.00384

Sequence	binding signal [E-score]
GCGTGTCA	0.4332 ± 0.000573
ATACCCTA	0.312 ± 0.0168
CACTACAG	0.196 ± 0.0315
GGGAACAC	0.368 ± 0.0116
GTATCTCA	0.158 ± 0.00253
ATCGGGCA	0.195 ± 0.0164
ATACCGAC	0.173 ± 0.0172
ATGGAGTG	0.274 ± 0.0146
CACCGGGA	0.176 ± 0.00643
ACCGCACC	0.247 ± 0.013
GGAGTAAC	0.157 ± 0.0575
AGTGGATC	0.216 ± 0.0109
AGGGGTGC	0.221 ± 0.0348
GGGGTCAC	0.29 ± 0.0253
GGGTACCC	0.234 ± 0.00584
CTGGACAC	0.406 ± 0.0173
ATGGTGTA	0.4792 ± 0.00274
CACGGTGG	0.26 ± 0.0142
CACACTAC	0.2973 ± 0.00215
GTGTCCAA	0.419 ± 0.0151
CCGCCACA	0.282 ± 0.0124
ACACTGCA	0.385 ± 0.00749
ACACGAGT	0.4013 ± 0.00247
CACGGTCA	0.2431 ± 0.00219
AGGTTACA	0.182 ± 0.0252

Sequence	binding signal [E-score]
ACGCACAC	0.307 ± 0.0495
GAGATACC	0.225 ± 0.0222
ACACCTAG	0.4448 ± 0.00199
CGTGTTCC	0.34 ± 0.0151
AACGGAGT	0.152 ± 0.031
CACTAAGA	0.17 ± 0.0243
CCCGGTCG	0.212 ± 0.00566
AGGTAGTG	0.2489 ± 0.00187
CGGTGTAA	0.481 ± 0.0071
ACACGCCG	0.404 ± 0.009
ACACGGCC	0.3824 ± 0.0024
CGGTGCTA	0.2 ± 0.00414
AAGCGTGT	0.378 ± 0.00665
CTGAACCC	0.187 ± 0.0441
CCGACACG	0.418 ± 0.0317
CGCATTGC	0.166 ± 0.0234
GCCCACAC	0.255 ± 0.0252
ACACGCCC	0.4216 ± 0.00148
CACCCTAC	0.387 ± 0.01
ACGCGGCG	0.229 ± 0.0107
ACACGATG	0.3915 ± 0.00105
AAACCACA	0.2156 ± 0.00176
CACCGCTG	0.249 ± 0.0245
ATGGTGTC	0.486 ± 0.00186
CCAGGATC	0.193 ± 0.0154

Sequence	binding signal [E-score]
AGGACACA	0.224 ± 0.0724
CACCCATG	0.34 ± 0.0139
TAATGACA	0.203 ± 0.0464
AAACTACA	0.184 ± 0.032
GTGTGACA	0.436 ± 0.0156
CCGCGCGG	0.172 ± 0.0537
ATTGATCC	0.187 ± 0.0355
AAGAACAC	0.423 ± 0.0082
ACCCCCTC	0.324 ± 0.00733
CAGAGGGG	0.193 ± 0.0159
CCACCCGG	0.201 ± 0.0191
ACGTGTTG	0.346 ± 0.00562
CACCAAAC	0.283 ± 0.0195
ACCAGATA	0.162 ± 0.0127
ACACTTAG	0.355 ± 0.0376
CGTTGGTA	0.151 ± 0.00584
ACGTGTGA	0.293 ± 0.00636
CCCTCGAC	0.176 ± 0.00448
TGTAAACA	0.262 ± 0.00791
CTACAACA	0.161 ± 0.0103
TAGTGTCA	0.454 ± 0.00792
ACCCGTGC	0.1616 ± 0.000424
